Data from ChEMBL document CHEMBL5308504, “Tm Shift (DSF) assay results for EUbOPEN Chemogenomics Library” (2023).
“And” between values parts separate entries of the source, which are not always exact repeats. Identical values can stand only once.

Key:
[1] = molecular target: Bromodomain-containing protein 4 (Homo sapiens) (UniProt O60885); conditions: Compound concentration 20.0 uM, Protein concentration 2.0 uM, Result type QC Liability
[2] = molecular target: T1, Transcription intermediary factor 1-alpha (Homo sapiens) (UniProt O15164); conditions: Compound concentration 20.0 uM, Protein concentration 2.0 uM, Result type QC Liability
T1 sequence (whole entry): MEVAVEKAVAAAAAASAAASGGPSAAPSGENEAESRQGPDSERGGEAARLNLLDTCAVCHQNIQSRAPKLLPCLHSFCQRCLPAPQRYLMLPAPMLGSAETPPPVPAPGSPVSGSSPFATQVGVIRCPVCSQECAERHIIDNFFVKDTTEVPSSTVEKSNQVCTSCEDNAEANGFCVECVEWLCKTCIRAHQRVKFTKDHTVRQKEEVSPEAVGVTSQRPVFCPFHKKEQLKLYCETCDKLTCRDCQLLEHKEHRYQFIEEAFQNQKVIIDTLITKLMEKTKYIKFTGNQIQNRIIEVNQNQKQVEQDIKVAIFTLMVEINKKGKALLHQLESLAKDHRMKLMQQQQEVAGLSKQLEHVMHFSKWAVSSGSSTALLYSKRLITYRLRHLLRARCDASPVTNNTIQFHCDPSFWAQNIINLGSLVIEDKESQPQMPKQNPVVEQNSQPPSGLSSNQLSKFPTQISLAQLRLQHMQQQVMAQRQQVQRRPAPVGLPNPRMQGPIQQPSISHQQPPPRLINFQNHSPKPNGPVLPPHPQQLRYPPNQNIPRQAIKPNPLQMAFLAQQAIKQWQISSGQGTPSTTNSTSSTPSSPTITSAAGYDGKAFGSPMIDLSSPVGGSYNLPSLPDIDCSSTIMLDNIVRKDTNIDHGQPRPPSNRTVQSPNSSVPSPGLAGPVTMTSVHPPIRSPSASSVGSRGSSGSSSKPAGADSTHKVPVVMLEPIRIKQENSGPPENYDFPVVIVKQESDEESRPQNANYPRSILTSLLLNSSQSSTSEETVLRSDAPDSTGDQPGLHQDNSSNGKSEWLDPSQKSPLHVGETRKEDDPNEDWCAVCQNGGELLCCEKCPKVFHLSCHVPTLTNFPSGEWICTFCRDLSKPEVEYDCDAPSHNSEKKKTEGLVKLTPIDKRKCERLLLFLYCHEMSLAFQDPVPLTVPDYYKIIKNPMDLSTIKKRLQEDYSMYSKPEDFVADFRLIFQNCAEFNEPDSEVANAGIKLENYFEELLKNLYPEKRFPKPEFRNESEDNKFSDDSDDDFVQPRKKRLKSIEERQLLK

Row | Structure (SMILES) | ΔTm [1] | ΔTm [2]
1 | CC(=O)Nc1cccc(-n2c(=O)n(C3CC3)c(=O)c3c(Nc4ccc(I)cc4F)n(C)c(=O)c(C)c32)c1 | -2.35 °C | -2.86 °C
2 | CN(C)c1ncc2cc(-c3ccc(-c4ncccc4F)cc3Cl)c(=O)n(C[C@H]3OC[C@H](N)CO3)c2n1 | -2 °C | -2.59 °C
3 | CC(F)(F)CN1C(=O)c2[nH]nc(-c3cccc4[nH]c(=O)oc34)c2C1c1ccc(Oc2cc(C(F)(F)F)cc(C(F)(F)F)c2)cc1 (centres undefined) | -1.07 °C | -1.2 °C
4 | CN[C@@H](C)C(=O)N[C@H](C(=O)N1CCC[C@H]1c1nc(C(=O)c2ccc(F)cc2)cs1)C1CCCCC1 | -3.21 °C | -1.98 °C
5 | CNC(=O)c1c(F)cccc1Nc1nc(Nc2cc3c(cc2OC)CCN3C(=O)CN(C)C)nc2[nH]ccc12 | -1.02 °C | -1.89 °C
6 | Oc1c(CN2CCCC2)cc(COCc2ccccc2)c2cccnc12 | -2.69 °C | -4.08 °C
7 | O=C(O)CCCCN(CCc1cc(F)ccc1OCc1ccc(-c2ccc(C(F)(F)F)cc2)cc1)Cc1ccc(C(=O)O)cc1 | 0.73 °C | -0.3 °C
8 | COc1ccc(S(=O)(=O)N2CCOCC2)cc1Nc1ccc2c(n1)N(C1CCN(C)CC1)[C@H](C)C(=O)N2C | -8.74 °C | -1.33 °C
9 | CN(C(=O)c1ccccc1)c1ccc2c(c1)[nH]/c(=N\C(=O)c1ccc(Br)s1)n2CCC(N)=O | -2.77 °C | -1.25 °C
10 | O=C(O)CCCCN(CCc1ccccc1OCc1ccc(CCc2ccccc2)cc1)Cc1ccc(C(=O)O)cc1 | -0.88 °C | 0.09 °C
11 | COc1cc(F)ccc1-c1cc(Nc2cc(CS(C)(=N)=O)ccn2)ncc1F (centres undefined) | 0.98 °C | -2.98 °C
12 | COc1ccc(C(F)(F)F)cc1NC(=O)Nc1ccc(Oc2cc(C)nc(N)n2)c2ccccc12 | -0.19 °C | -0.94 °C
13 | CN[C@@H](C)C(=O)N[C@H](C(=O)N1CCC[C@H]1C(=O)N[C@H]1c2ccccc2C[C@H]1OCC#CC#CCO[C@@H]1Cc2ccccc2[C@@H]1NC(=O)[C@@H]1CCCN1C(=O)[C@@H](NC(=O)[C@H](C)NC)C1CCCCC1)C1CCCCC1 | -4.51 °C | -2.69 °C
14 | Nc1ncnc2c1ccn2[C@@H]1O[C@H]([C@@H](O)c2ccccc2)[C@@H](O)[C@H]1O | -2.22 °C | -3.4 °C
15 | C[C@@H]1OCC2(CCN(c3cnc(Sc4ccnc(N)c4Cl)c(N)n3)CC2)[C@@H]1N | -2.61 °C | -0.86 °C
16 | NCC1CCC(CNc2nc(NCc3ccccc3OC(F)(F)F)ncc2[N+](=O)[O-])CC1 (centres undefined) | -3.36 °C | -1.36 °C

Row | Structure (SMILES) | ΔTm [1] | ΔTm [2]
17 | C/C=C1\C(=O)CC2C3CCC4=CC(=O)CC[C@]4(C)C3CC[C@]12C (some centres undefined) | -2.62 °C | -2.32 °C
18 | COc1cc(N(C)c2ccnc3ccc(C(F)(F)F)cc23)cc(OC)c1OC | -0.67 °C | -4.07 °C
19 | COCCc1ccc(-c2c(C)nc3c(N4CCOCC4)ccnn23)cn1 | -1.01 °C | -1.13 °C
20 | FC(F)c1cncc(-c2ccc3ncc4nnc(C5=CCCOCC5)n4c3c2)c1 | -0.98 °C | 0.23 °C
21 | CCOC(=O)N1CCC(CN(Cc2ccc(Cl)cc2)Cc2ccc([N+](=O)[O-])s2)C1 (centres undefined) | -2.61 °C | -4.19 °C
22 | CN(C)C/C=C/C(=O)Nc1ccc(C(=O)Nc2cccc(Nc3ncc(Cl)c(-c4c[nH]c5ccccc45)n3)c2)cc1 | -2.3 °C | -1.56 °C
23 | CCn1c(CNC(=O)c2nc(Cl)cnc2N)[n+](CC)c2ccc(C(=O)N(C)CCN(C)C)cc21 | -0.61 °C | 0.2 °C
24 | Cc1cnc(-c2cnc(NCCNc3ccc(C#N)cn3)nc2-c2ccc(Cl)cc2Cl)[nH]1 | -2.28 °C | -0.78 °C
25 | CNc1ncc2cc(-c3ccc(-c4ncccc4F)cc3Cl)c(=O)n(C[C@H]3OC[C@H](N)CO3)c2n1 | -2.59 °C | -3.59 °C
26 | Cc1cc(Cn2c(N3CC4(CNC4)C3)nc3c(N4CCN(C)CC4)cc(Cl)cc32)cc(C)c1F | -1.49 °C | -0.77 °C
27 | CC(=O)N(CCN(C)C)c1ccc(N/C(=C2\C(=O)Nc3cc(Cl)ccc32)c2ccccc2)cn1 | -1.57 °C | -4.13 °C
28 | Cn1c(C2(NC(=O)c3ccc4c(C5CCCC5)c(-c5ncc(Br)cn5)n(C)c4c3)CCC2)nc2ccc(/C=C/C(=O)O)cc21 | 0 °C and -4.93 °C | 0.68 °C and -0.65 °C
29 | CN1C(=O)[C@@H](NC(=O)c2cc(Cc3ccccc3)on2)COc2ccccc21 | -1.02 °C | -3.21 °C
30 | COc1cc2nc(C)nc(N[C@H](C)c3cc(N)cc(C(F)(F)F)c3)c2cc1O[C@H]1CCOC1 | 0 °C | 0.8 °C
31 | CNC(=O)c1ccc2c(c1)ncn2-c1ccc(CC(=O)OC(C)(C)C)cc1 | -0.5 °C | -3.2 °C
32 | CNc1[nH]c(Nc2ccc(C(=O)N3CCOCC3)cc2OC)nc2ncc(Cl)c1-2 | -0.77 °C | -2.36 °C
